Assay results reported in PubChem BioAssay AID1159580 (chemical genetic matrix, 2015).
Several values for one entry are separate records, joined by “and”; a condition that tells them apart may be missing. Equal entries are not always repeated. Screen size: about 5,500 compounds; about 2,000 (36%) were called active. Another 18% or so got no clear call; they are omitted. Rule as the data show it: active = normalized growth mostly below about 0.91 (no sharp cut-off); inconclusive = no clear call, values can overlap the other calls; inactive = mostly above about 0.92. The list shows a part of the results.

Test: chemical genetic growth profiling, strain panel (AID 1159580);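 also: tested at 20 µM; growth read once vehicle control cultures reached saturation at 30 °C; 1 = growth at the plate median or of vehicle wells; lower values mean less growth of the strain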
Settings: growth OD

Measured: normalized growth

Cc1cccc(C)c1NC1=NCCCS1
inactive: S. cerevisiae deletion strains, locus YJR075W, strain HOC1, hits give low values 1.03 | S. cerevisiae deletion strains, locus YKL009W, strain mrt4, hits give low values 0.968 | S. cerevisiae deletion strains, locus YKL068W, hits give low values 0.977 | S. cerevisiae deletion strains, locus YKL085W, strain MDH1 (second series), hits give low values 0.976 | S. cerevisiae deletion strains, locus YKL085W, strain MDH1, hits give low values 0.976 | S. cerevisiae deletion strains, locus YKL160W, strain elf1, hits give low values 1 | S. cerevisiae deletion strains, locus YKL190W, strain CNB1, hits give low values 1.01 | S. cerevisiae deletion strains, locus YKR001C, strain vps1, hits give low values 1 | S. cerevisiae deletion strains, locus YKR026C, strain gcn3, hits give low values 1 | S. cerevisiae deletion strains, locus YKR091W, strain srl3, hits give low values 1.01 | S. cerevisiae deletion strains, locus YLL001W, strain dnm1, hits give low values 0.959 | S. cerevisiae deletion strains, locus YLL026W, hits give low values 1 | S. cerevisiae deletion strains, locus YLL041C, strain sdh2, hits give low values 1.02 | S. cerevisiae deletion strains, locus YLR027C, strain aat2, hits give low values 1.01 | S. cerevisiae deletion strains, locus YLR039C, strain RIC1, hits give low values 0.997 | S. cerevisiae deletion strains, locus YLR058C, strain SHM2, hits give low values 0.996 | S. cerevisiae deletion strains, locus YLR102C, strain apc9, hits give low values 0.989 | S. cerevisiae deletion strains, locus YLR113W, strain HOG1, hits give low values 1.04 | S. cerevisiae deletion strains, locus YLR221C, strain rsa3, hits give low values 0.994 | S. cerevisiae deletion strains, locus YLR258W, strain gsy2, hits give low values 0.995 | S. cerevisiae deletion strains, locus YLR262C, strain YPT6 (second series), hits give low values 1.03 | S. cerevisiae deletion strains, locus YLR262C, strain YPT6, hits give low values 0.985 | S. cerevisiae deletion strains, locus YLR268W, strain sec22, hits give low values 0.978 | S. cerevisiae deletion strains, locus YLR320W, strain mms22, hits give low values 0.994 | S. cerevisiae deletion strains, locus YLR330W, strain CHS5, hits give low values 0.991 | S. cerevisiae deletion strains, locus YLR342W, strain FKS1 (second series), hits give low values 0.981 | S. cerevisiae deletion strains, locus YLR342W, strain FKS1, hits give low values 0.998 | S. cerevisiae deletion strains, locus YLR357W, strain rsc2, hits give low values 0.999 | S. cerevisiae deletion strains, locus YLR370C, strain arc18, hits give low values 1.03 | S. cerevisiae deletion strains, locus YLR371W, strain rom2, hits give low values 0.986 | S. cerevisiae deletion strains, locus YLR384C, strain iki3, hits give low values 0.993 | S. cerevisiae deletion strains, locus YLR418C, strain cdc73, hits give low values 0.986 | S. cerevisiae deletion strains, locus YML016C, strain PPZ1, hits give low values 0.998 | S. cerevisiae deletion strains, locus YML032C, strain rad52, hits give low values 0.998 | S. cerevisiae deletion strains, locus YML120C, strain ndi1, hits give low values 1.01 | S. cerevisiae deletion strains, locus YML124C, strain tub3, hits give low values 0.996 | S. cerevisiae deletion strains, locus YMR058W, strain fet3, hits give low values 1.02 | S. cerevisiae deletion strains, locus YMR078C, strain ctf18, hits give low values 0.98 | S. cerevisiae deletion strains, locus YMR125W, strain sto1, hits give low values 0.986 | S. cerevisiae deletion strains, locus YMR129W, hits give low values 1 | S. cerevisiae deletion strains, locus YMR205C, strain PFK2, hits give low values 1.01 | S. cerevisiae deletion strains, locus YMR223W, strain ubp8, hits give low values 0.969 | S. cerevisiae deletion strains, locus YMR231W, strain pep5, hits give low values 1 | S. cerevisiae deletion strains, locus YMR307W, strain GAS1, hits give low values 0.988 and 1 | S. cerevisiae deletion strains, locus YNL067W, strain RPL9B, hits give low values 1.04 | S. cerevisiae deletion strains, locus YNL071W, strain lat1, hits give low values 1.01 | S. cerevisiae deletion strains, locus YNL128W, strain TEP1, hits give low values 0.991 | S. cerevisiae deletion strains, locus YNL153C, strain GIM3, hits give low values 1.06 and 0.996 | S. cerevisiae deletion strains, locus YNL175C, strain NOP13, hits give low values 0.988 | S. cerevisiae deletion strains, locus YNL183C, strain NPR1, hits give low values 0.96 | S. cerevisiae deletion strains, locus YNL197C, strain WHI3, hits give low values 1.01 | S. cerevisiae deletion strains, locus YNL209W, strain ssb2, hits give low values 1.01 | S. cerevisiae deletion strains, locus YNL224C, strain SQS1, hits give low values 1 | S. cerevisiae deletion strains, locus YNL233W, strain BNI4, hits give low values 1.04 | S. cerevisiae deletion strains, locus YNL248C, strain rpa49, hits give low values 0.997 | S. cerevisiae deletion strains, locus YNL250W, strain rad50, hits give low values 0.926 | S. cerevisiae deletion strains, locus YNL271C, strain bni1, hits give low values 0.985 | S. cerevisiae deletion strains, locus YNL298W, strain CLA4, hits give low values 0.98 | S. cerevisiae deletion strains, locus YNL307C, strain MCK1, hits give low values 0.983 | S. cerevisiae deletion strains, locus YNL322C, strain KRE1 (second series), hits give low values 1.01 | S. cerevisiae deletion strains, locus YNL322C, strain KRE1, hits give low values 1.01 | S. cerevisiae deletion strains, locus YNR049C, strain mso1, hits give low values 0.999 | S. cerevisiae deletion strains, locus YNR052C, strain pop2, hits give low values 0.974 | S. cerevisiae deletion strains, locus YOL006C, strain TOP1, hits give low values 1.08 | S. cerevisiae deletion strains, locus YOL012C, strain htz1 1.34 | S. cerevisiae deletion strains, locus YOL147C, strain pex11, hits give low values 0.984 | S. cerevisiae deletion strains, locus YOR001W, strain rrp6, hits give low values 1.02 | S. cerevisiae deletion strains, locus YOR061W, strain CKA2, hits give low values 1 | S. cerevisiae deletion strains, locus YOR069W, strain VPS5, hits give low values 0.99 | S. cerevisiae deletion strains, locus YOR070C, strain gyp1, hits give low values 1.01 | S. cerevisiae deletion strains, locus YOR080W, strain dia2, hits give low values 0.999 | S. cerevisiae deletion strains, locus YOR083W, strain WHI5 (second series), hits give low values 0.998 | S. cerevisiae deletion strains, locus YOR083W, strain WHI5, hits give low values 1 | S. cerevisiae deletion strains, locus YOR106W, strain vam3, hits give low values 1.04 | S. cerevisiae deletion strains, locus YOR136W, strain idh2, hits give low values 0.995 | S. cerevisiae deletion strains, locus YOR144C, strain elg1, hits give low values 0.994 | S. cerevisiae deletion strains, locus YOR184W, strain ser1, hits give low values 0.976 | S. cerevisiae deletion strains, locus YOR231W, strain MKK1, hits give low values 1.02 | S. cerevisiae deletion strains, locus YOR265W, strain rbl2, hits give low values 1.01 | S. cerevisiae deletion strains, locus YOR270C, strain vph1, hits give low values 1.03 | S. cerevisiae deletion strains, locus YOR290C, strain snf2, hits give low values 1.01 | S. cerevisiae deletion strains, locus YOR316C, strain cot1, hits give low values 0.99 | S. cerevisiae deletion strains, locus YPL051W, strain arl3, hits give low values 0.999 | S. cerevisiae deletion strains, locus YPL055C, strain LGE1, hits give low values 1.1 | S. cerevisiae deletion strains, locus YPL078C, strain atp4, hits give low values 1.02 | S. cerevisiae deletion strains, locus YPL106C, strain sse1, hits give low values 1.01 | S. cerevisiae deletion strains, locus YPL240C, strain hsp82, hits give low values 0.999 | S. cerevisiae deletion strains, locus YPL241C, strain CIN2, hits give low values 1.01 | S. cerevisiae deletion strains, locus YPL256C, strain CLN2, hits give low values 1.04 | S. cerevisiae deletion strains, locus YPR119W, strain clb2, hits give low values 0.985 | S. cerevisiae deletion strains, locus YPR141C, strain kar3, hits give low values 0.982 | S. cerevisiae deletion strains, locus YPR163C, strain tif3, hits give low values 0.979 | S. cerevisiae deletion strains, locus YPR167C, strain met16, hits give low values 0.992 | S. cerevisiae deletion strains, strain wtn01, hits give low values 0.973 | S. cerevisiae strains, strain wild type, hits give low values 1
